The source of these data is PubChem BioAssay (EPA / NIEHS).

Values joined by “and” are separate entries in the source; they are usually repeats but may differ in a detail not shown here. Equal values may be shown once. Inconclusive results are not listed. The source holds several records for some structures; these can differ, active in one and inactive in another. Active and inactive are the calls of the source. The calls were made as follows, unless noted: active = hit-call score of the fitted dose curve at least 0.9, where 1 is the maximum; inactive = score below 0.9.

Assay [1] concerns the target human RAR-related Orphan Receptor gamma (RORg), RORC (gene 6097) (UniProt P51449). Put plainly: ATG_RORg_TRANS: Attagene TRANS-FACTORIAL HepG2 Assay for human RAR-related Orphan Receptor gamma (RORg) (AID 2283011; active = hit-call score of the fitted dose curve at least 0.9, where 1 is the maximum). The essentials:
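Transient MRTU transfection of HepG2 (TRANS format, exogenous NR-Gal4 chimera). 24 h dosing. Total RNA → oligo(dT) RT → PCR → 6-FAM labelling → HpaI cut → CE. Gain vs DMSO.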

In assay [2] the target is Retinoic acid receptor RXR-alpha (Homo sapiens) (UniProt P19793). Put plainly: ATG_RXRa_TRANS: Attagene TRANS-FACTORIAL HepG2 Assay for human Retinoid X Receptor alpha (RXRa) (AID 2283012; active = hit-call score of the fitted dose curve at least 0.9, where 1 is the maximum). The essentials:
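Measures exogenous chimeric NR-GAL4 activity in transfected HepG2 liver cells after 24 h of dosing. Induced reporter mRNA was detected by RT-PCR with capillary electrophoresis, and gain of signal was analysed against DMSO.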

Assay [3] concerns the target human Thyroid Receptor alpha (THRa1), THRA (gene 7067) (UniProt P10827). Put plainly: ATG_THRa1_TRANS: Attagene TRANS-FACTORIAL HepG2 Assay for human Thyroid Receptor alpha (THRa1) (AID 2283014; active = hit-call score of the fitted dose curve at least 0.9, where 1 is the maximum). The essentials: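 Transient HepG2 transfection, NR-Gal4 chimera driving GAL4-UAS reporters; 24 h compound exposure; total RNA, oligo(dT) RT, PCR, fluorescent primer extension, capillary electrophoresis. Upward direction vs DMSO control.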

Assay [4] has as its target human RAR-related Orphan Receptor beta (RORb), RORB (gene 6096) (UniProt Q92753). Put plainly: ATG_RORb_TRANS: Attagene TRANS-FACTORIAL HepG2 Assay for human RAR-related Orphan Receptor beta (RORb) (AID 2283010; active = hit-call score of the fitted dose curve at least 0.9, where 1 is the maximum). The essentials:
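Transfect HepG2 with multiple GAL4-UAS reporter transcription units; dose chemicals for 24 h; isolate RNA, reverse-transcribe and PCR-amplify reporter sequences; label, digest and resolve fragments by capillary electrophoresis; fit increases relative to DMSO.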

The target in assay [5] is human Retinoid X Receptor beta (RXRb), RXRB (gene 6257) (UniProt P28702). As to the kind of experiment: ATG_RXRb_TRANS: Attagene TRANS-FACTORIAL HepG2 Assay for human Retinoid X Receptor beta (RXRb) (AID 2283013; active = hit-call score of the fitted dose curve at least 0.9, where 1 is the maximum). The essentials: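 Chimeric receptor-Gal4 activity was assessed in transiently transfected human HepG2 cells after 24 h exposure. Transcripts from GAL4-UAS reporters were quantified by fluorescent RT-PCR and capillary electrophoresis, with DMSO as negative control and baseline.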
human Retinoid X Receptor beta (RXRb), RXRB (gene 6257), sequence (P28702 whole entry, looked up, the tested form may be a part): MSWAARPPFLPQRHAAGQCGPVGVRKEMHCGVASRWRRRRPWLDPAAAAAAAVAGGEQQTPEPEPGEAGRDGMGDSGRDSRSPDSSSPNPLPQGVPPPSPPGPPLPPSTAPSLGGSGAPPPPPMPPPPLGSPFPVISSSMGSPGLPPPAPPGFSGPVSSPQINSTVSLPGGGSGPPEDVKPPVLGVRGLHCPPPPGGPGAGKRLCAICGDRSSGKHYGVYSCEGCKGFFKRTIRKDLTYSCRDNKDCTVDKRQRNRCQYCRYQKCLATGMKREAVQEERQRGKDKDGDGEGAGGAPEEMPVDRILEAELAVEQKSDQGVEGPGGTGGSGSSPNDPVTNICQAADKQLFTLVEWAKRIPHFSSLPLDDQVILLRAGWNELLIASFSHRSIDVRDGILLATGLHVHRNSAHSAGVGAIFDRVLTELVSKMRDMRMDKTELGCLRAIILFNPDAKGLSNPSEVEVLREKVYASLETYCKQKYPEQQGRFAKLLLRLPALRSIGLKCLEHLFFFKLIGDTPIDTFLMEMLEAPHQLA

Read-out in assay [6]: E-selectin (Homo sapiens) (UniProt P16581)
Put plainly: BSK_3C_Eselectin: BioMAP Diversity Plus: 3C Assay for Eselectin Biomarker Activity (AID 2283015).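 As to outcome: cell surface E-selectin protein quantified by ELISA 24 h after dosing.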 As to conditions: primary human endothelial cells (HUVEC); actives raise or lower the signal. The essentials:
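HUVEC, 3C stimulation; compound exposure 24 h; E-selectin by ELISA; gain- or loss-of-signal fitted bidirectionally vs DMSO baseline.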

Read-out in assay [7]: Interleukin-1 alpha (IL1a), IL1A (gene 3552)
Put plainly: BSK_BE3C_IL1a: BioMAP Diversity Plus: BE3C Assay for Interleukin-1 alpha (IL1a) Biomarker Activity (AID 2283016). As to conditions: primary human bronchial epithelial cells; actives raise or lower the signal. The essentials:
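Signal from IL-1a ELISA, taken 24 h after chemical dosing of human bronchial epithelial cells, is compared with DMSO as baseline using bidirectional curve fitting.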

Read-out in assay [8]: Monocyte Chemoattractant Protein-1 (MCP1), CCL2 (gene 6347)
Put plainly: BSK_3C_MCP1: BioMAP Diversity Plus: 3C Assay for Monocyte Chemoattractant Protein-1 (MCP1) Biomarker Activity (AID 2283017). As to conditions: primary human endothelial cells (HUVEC); actives raise or lower the signal. The essentials:
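HUVEC, 3C system; 24 h chemical exposure; MCP-1 by ELISA; bidirectional curve fit vs DMSO baseline.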

Read-out in assay [9]: Monocyte Chemoattractant Protein-1 (MCP1), CCL2 (gene 6347)
Put plainly: BSK_4H_MCP1: BioMAP Diversity Plus: 4H Assay for Monocyte Chemoattractant Protein-1 (MCP1) Biomarker Activity (AID 2283018). As to conditions: primary human endothelial cells (HUVEC); actives raise or lower the signal. The essentials:
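Endothelial cells from umbilical vein were treated with test chemical, then after 24 h MCP-1 levels were quantified by ELISA; endpoint values came from bidirectional fitting with DMSO as baseline of activity.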

Read-out in assay [10]: Human Leukocyte Antigen - DR isotype (HLADR), HLA-DRA (gene 3122)
As to the kind of experiment: BSK_3C_HLADR: BioMAP Diversity Plus: 3C Assay for Human Leukocyte Antigen - DR isotype (HLADR) Biomarker Activity (AID 2283019).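 As to outcome: ELISA of cell-surface HLA-DR on HUVEC 24 h after dosing.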 As to conditions: primary human endothelial cells (HUVEC); actives raise or lower the signal. The essentials:
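HUVEC, 3C stimulation, 24 h post-dose; HLA-DR by ELISA; bidirectional curve fit vs DMSO baseline; gain or loss of signal scored.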

human Thyroid Receptor alpha (THRa1), THRA (gene 7067), sequence (P10827 whole entry, looked up, the tested form may be a part): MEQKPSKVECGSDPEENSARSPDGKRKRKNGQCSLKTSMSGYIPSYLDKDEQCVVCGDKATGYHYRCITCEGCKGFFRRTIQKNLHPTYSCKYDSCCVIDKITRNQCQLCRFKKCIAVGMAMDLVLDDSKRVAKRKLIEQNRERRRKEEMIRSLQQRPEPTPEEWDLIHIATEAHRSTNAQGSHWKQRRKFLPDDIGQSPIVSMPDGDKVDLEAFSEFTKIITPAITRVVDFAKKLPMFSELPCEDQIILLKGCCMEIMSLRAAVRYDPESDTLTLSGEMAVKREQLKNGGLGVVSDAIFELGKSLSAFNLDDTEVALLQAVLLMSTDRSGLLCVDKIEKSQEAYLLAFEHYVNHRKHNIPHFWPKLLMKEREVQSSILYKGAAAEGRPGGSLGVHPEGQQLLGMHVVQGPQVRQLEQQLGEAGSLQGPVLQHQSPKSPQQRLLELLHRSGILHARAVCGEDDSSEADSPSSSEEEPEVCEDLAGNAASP
Retinoic acid receptor RXR-alpha (Homo sapiens), sequence (P19793 whole entry, looked up, the tested form may be a part): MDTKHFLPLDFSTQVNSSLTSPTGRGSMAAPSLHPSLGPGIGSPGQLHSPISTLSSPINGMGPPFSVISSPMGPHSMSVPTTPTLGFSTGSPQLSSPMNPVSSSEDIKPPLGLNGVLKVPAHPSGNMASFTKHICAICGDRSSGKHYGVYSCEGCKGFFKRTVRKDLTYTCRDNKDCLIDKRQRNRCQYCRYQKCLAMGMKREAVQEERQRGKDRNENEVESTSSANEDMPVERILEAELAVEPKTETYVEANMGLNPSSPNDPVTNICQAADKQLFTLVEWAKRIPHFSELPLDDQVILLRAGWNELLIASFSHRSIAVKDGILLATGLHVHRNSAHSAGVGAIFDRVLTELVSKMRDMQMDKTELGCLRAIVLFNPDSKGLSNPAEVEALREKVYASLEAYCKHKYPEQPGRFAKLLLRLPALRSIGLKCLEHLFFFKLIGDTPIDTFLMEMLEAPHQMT
human RAR-related Orphan Receptor gamma (RORg), RORC (gene 6097), sequence (P51449 whole entry, looked up, the tested form may be a part): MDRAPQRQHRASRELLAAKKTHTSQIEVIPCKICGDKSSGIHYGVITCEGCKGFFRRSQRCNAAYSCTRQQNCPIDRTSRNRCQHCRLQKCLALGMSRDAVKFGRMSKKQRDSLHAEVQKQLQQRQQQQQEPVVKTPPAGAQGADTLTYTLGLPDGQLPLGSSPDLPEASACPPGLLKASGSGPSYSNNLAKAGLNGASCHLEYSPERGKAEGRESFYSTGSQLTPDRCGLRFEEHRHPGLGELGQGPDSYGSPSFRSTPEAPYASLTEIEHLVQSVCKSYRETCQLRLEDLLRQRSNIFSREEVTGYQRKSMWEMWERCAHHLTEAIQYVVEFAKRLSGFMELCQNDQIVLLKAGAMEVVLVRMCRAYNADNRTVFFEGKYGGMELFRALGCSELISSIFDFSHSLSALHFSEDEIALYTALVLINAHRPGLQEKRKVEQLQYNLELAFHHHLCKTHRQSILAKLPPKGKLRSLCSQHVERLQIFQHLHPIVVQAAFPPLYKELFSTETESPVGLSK
E-selectin (Homo sapiens), sequence (P16581 whole entry, looked up): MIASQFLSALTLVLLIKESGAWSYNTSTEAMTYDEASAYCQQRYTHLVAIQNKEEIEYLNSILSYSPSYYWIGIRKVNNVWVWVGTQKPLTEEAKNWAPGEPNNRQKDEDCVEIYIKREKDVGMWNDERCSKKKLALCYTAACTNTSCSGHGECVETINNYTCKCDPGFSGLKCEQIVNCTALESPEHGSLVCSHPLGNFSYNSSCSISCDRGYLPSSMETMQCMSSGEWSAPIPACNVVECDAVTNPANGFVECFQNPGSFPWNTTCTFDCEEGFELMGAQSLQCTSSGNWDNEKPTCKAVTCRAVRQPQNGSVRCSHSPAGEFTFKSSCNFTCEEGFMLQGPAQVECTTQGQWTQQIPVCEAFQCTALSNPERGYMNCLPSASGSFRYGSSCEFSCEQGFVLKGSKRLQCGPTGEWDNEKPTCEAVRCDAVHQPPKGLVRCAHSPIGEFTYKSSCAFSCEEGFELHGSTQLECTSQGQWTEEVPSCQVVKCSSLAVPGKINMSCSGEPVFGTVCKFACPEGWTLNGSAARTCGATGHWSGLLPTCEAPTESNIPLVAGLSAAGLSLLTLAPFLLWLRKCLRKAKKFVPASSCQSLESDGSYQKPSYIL
human RAR-related Orphan Receptor beta (RORb), RORB (gene 6096), sequence (Q92753 whole entry, looked up, the tested form may be a part): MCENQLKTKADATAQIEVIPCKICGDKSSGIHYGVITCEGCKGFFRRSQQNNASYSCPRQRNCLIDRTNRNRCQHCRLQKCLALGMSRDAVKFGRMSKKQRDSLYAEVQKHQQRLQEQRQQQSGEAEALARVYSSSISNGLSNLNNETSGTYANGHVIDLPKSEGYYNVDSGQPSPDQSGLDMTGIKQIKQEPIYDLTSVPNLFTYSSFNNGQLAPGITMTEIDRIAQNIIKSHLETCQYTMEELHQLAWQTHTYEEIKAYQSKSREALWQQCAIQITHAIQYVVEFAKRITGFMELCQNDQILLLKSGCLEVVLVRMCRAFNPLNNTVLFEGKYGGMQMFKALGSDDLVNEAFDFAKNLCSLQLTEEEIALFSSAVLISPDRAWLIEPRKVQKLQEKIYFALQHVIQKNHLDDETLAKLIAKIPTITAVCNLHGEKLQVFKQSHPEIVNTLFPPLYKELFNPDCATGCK

Regarding `Nc1cccnc1N`, the molecule was classed as inactive in assay [1], in assay [2] and in assay [3].
As to `O=C(c1ccccc1)c1ccc(O)cc1O`, the outcome in assay [4], in [3], in [6], in [7], in assay [8] and in [9] was inactive. For the same molecule, the result in assay [10] was inactive. In addition, in [5], the AC50 is 35 µM (active).
Consider `O=C(O)C(F)(F)C(F)(F)C(F)(F)C(=O)O`, for which the call in assay [1], in assay [2], in assay [3], in assay [6], in assay [7] and in assay [8] was inactive. For the same molecule, the outcome in assay [9] and in assay [10] was inactive.
As for `CC(=O)C=O`, the result in assay [2] and in assay [3] was inactive.
Consider `NCC(F)(F)C(F)(F)C(F)(F)C(F)(F)C(F)(F)C(F)(F)C(F)(F)C(F)(F)F`, for which the molecule was called inactive in [2], in [5], in assay [3], in assay [6], in assay [7] and in assay [8]. Besides, the outcome in assay [9] and in assay [10] was inactive. The AC50 in assay [8] is 0.57 µM (active).
For the molecule `CCCCCCCCCCCCCC[P+](CCCC)(CCCC)CCCC`, the outcome in [2] and in assay [5] was inactive.
With `N#CCCOCCC#N`, the call in assay [2] and in [3] was inactive.
As for `Cc1cccc(C)n1`, the outcome in assay [1] and in assay [3] was inactive.
For `CCCCCCCCCc1ccc(OCCO)cc1`, the call in assay [2] and in [3] was inactive.
For the molecule `C=C(C)CCCC`, the call in assay [2], in [5] and in [3] was inactive.
Regarding `CCCCCCCCCCCCC[N+](C)(C)Cc1ccccc1`, the molecule was called inactive in assay [2], in assay [5] and in [3].
Take `O=C(O)C(F)(F)OC(F)(F)C(F)(F)OC(F)(F)C(F)(F)OC(F)(F)F`: the molecule was called inactive in assay [2], in assay [3], in assay [6], in [7], in assay [8] and in [9]. Moreover, the outcome in [10] was inactive.
As for `O=C=NCc1cccc(CN=C=O)c1`, the molecule was classed as inactive in assay [2], in assay [3], in assay [6], in assay [7], in assay [8] and in [9]. In [10], the result was inactive.
Regarding `CC(C)(C)c1cc(Cc2cc(C(C)(C)C)c(O)c(C(C)(C)C)c2)cc(C(C)(C)C)c1O`, the call in [2] and in assay [3] was inactive. Besides, the half-maximal activity concentration (AC50) in assay [5] is 15.7 µM (active).
Turning to `CCCC(=O)OCC(COC(=O)CCC)OC(=O)CCC`, the molecule was classed as inactive in assay [2].
With `c1ccc(C[P+](c2ccccc2)(c2ccccc2)c2ccccc2)cc1`, in assay [2], the result was inactive. Besides, the concentration at half-maximal activity (AC50) in [3] is 18.6 µM (active).
As for `O=C(Cl)c1ccc(Cl)cc1Cl`, the call in assay [1] and in assay [3] was inactive.
As for `CSc1ccc(O)cc1C`, the outcome in [2] and in assay [3] was inactive.
Consider `Cc1ccc(S(=O)(=O)C(I)I)cc1`, for which the outcome in assay [2], in assay [5] and in [3] was inactive. Moreover, the AC50 was 3.08 µM (active) in assay [6]; 5.63 µM (active) in [7]; 2.58 µM (active) in assay [8]; 1.43 µM (active) in assay [9]; 1.15 µM (active) in assay [10].
`CCn1c2ccccc2c2ccccc21`: the call in assay [2] and in [3] was inactive. Besides, in assay [5], the half-maximal activity concentration (AC50) was 13.3 µM (active).
Regarding `CCCCCCCCCCCC(=O)Cl`, in [2], the molecule was classed as inactive.
As to `OCCCCl`, the outcome in assay [2] and in assay [3] was inactive.
`O=C1C=CC(=O)N1c1ccccc1`: the result in [2] and in assay [3] was inactive.
With `O=C(c1ccccc1)c1ccc(Cl)cc1`, the outcome in [2] and in [3] was inactive.
As for `CC(O)C#CC(C)O` (stereo unspecified), the outcome in [2], in assay [5] and in [3] was inactive.
Take `CCCCCCCCn1sc(Cl)c(Cl)c1=O`: the result in assay [2] was inactive.
With `COCCC(=O)OC`, the result in assay [1] and in assay [3] was inactive.
As to `COCCOCCC[Si](C)(O[Si](C)(C)C)O[Si](C)(C)C`, the call in assay [2] and in [3] was inactive. For the same molecule, the AC50 in assay [5] was 33.4 µM (active).
Turning to `CC1=CCC(=O)O1`, the outcome in assay [2] and in assay [5] was inactive.
With `CC(C)Nc1ccc(NC(C)C)c2c1C(=O)c1ccccc1C2=O`, the outcome in assay [2] and in [3] was inactive.
Regarding `CCOCOCC`, the call in assay [2] and in assay [3] was inactive.
With `CCCCOC(=O)C(C)O` (stereo unspecified), the molecule was called inactive in assay [2] and in [3].
Regarding `CO[Si](C)(CCC(F)(F)C(F)(F)C(F)(F)C(F)(F)C(F)(F)C(F)(F)F)OC`, the result in [2], in assay [5], in [3], in assay [6], in assay [7] and in [8] was inactive. Besides, the result in assay [9] and in assay [10] was inactive.
Take `Oc1ccc2c(c1)CCC2`: the call in assay [2], in assay [5] and in assay [3] was inactive.
Turning to `OCCC(O)CO` (stereo unspecified), the molecule was called inactive in assay [2], in assay [5] and in [3].
As to `CC(C)CCCC(C)CCO` (stereo unspecified), the molecule was called inactive in [2] and in assay [5]. Moreover, the AC50 in assay [6] is 36.8 µM (active); in [7] it was 30.6 µM (active); in assay [8], 30.2 µM (active); in assay [9], 35.3 µM (active); in [10] it was 29.9 µM (active).
On to `FC(F)(F)C(F)(F)C(F)(F)C(F)(F)C(F)(F)C(F)(F)CC[Si](Cl)(Cl)Cl`, for which the molecule was called inactive in [2], in assay [5], in assay [6], in assay [7], in assay [8] and in assay [9]. Also, the result in [10] was inactive.
On to `O=C1c2ccccc2C(=O)c2c(Cl)cccc21`, for which the molecule was called inactive in assay [2] and in assay [3]. The AC50 in assay [5] is 28.4 µM (active).
Regarding `CC1CCCCC1`, the molecule was classed as inactive in [1] and in assay [3].
Take `CCOC(=O)CCC(C)=O`: the outcome in assay [5] was inactive.
As to `O=S(=O)(O)CCC(F)(F)C(F)(F)C(F)(F)C(F)(F)F`, the molecule was classed as inactive in assay [3], in assay [6], in [7], in assay [8], in assay [9] and in assay [10].
On to `C=C(C)C(=O)OCC(F)(F)C(F)(F)C(F)(F)C(F)F`, for which the result in assay [2], in assay [6], in assay [7], in [8], in assay [9] and in [10] was inactive.
As to `O=C(Cl)C(F)(F)C(F)(F)C(F)(F)C(F)(F)C(F)(F)C(F)(F)F`, the call in assay [2], in assay [6], in assay [7], in assay [8], in assay [9] and in assay [10] was inactive.
Regarding `CCN=C1C=CC(=C(c2ccc(N(CC)CC)cc2)c2ccc(N(CC)CC)cc2)c2ccccc21`, in assay [2], the result was inactive. Besides, the AC50 in assay [6] is 3.62 µM (active) and 2.78 µM (active); in assay [7] it was 1.99 µM (active) and 1.72 µM (active); in assay [8] it was 2.22 µM (active) and 2.19 µM (active); in assay [9], 1.03 µM (active) and 1.16 µM (active); in [10], 1.95 µM (active) and 1.7 µM (active).

The AC50 is the concentration giving half of the maximal activity seen.
